Reference: PubChem BioAssay AID1619 (SRMLSC, 2009)
Screen size: about 220,000 compounds; about 830 (0.38%) were called active.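 How the source made its calls: active means compound inhibiting the enzyme by more than half at any dose during confirmatory dose-response retesting; inconclusive means strong single-dose inhibitors picked by rank but not retested; inactive means the rest.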 These entries were drawn from the full list. Entries with a potency or affinity are not part of this list.

Target: Leucine aminopeptidase (Plasmodium falciparum (isolate 3D7)) (UniProt Q8IL11)
Sequence (Q8IL11 whole entry, looked up): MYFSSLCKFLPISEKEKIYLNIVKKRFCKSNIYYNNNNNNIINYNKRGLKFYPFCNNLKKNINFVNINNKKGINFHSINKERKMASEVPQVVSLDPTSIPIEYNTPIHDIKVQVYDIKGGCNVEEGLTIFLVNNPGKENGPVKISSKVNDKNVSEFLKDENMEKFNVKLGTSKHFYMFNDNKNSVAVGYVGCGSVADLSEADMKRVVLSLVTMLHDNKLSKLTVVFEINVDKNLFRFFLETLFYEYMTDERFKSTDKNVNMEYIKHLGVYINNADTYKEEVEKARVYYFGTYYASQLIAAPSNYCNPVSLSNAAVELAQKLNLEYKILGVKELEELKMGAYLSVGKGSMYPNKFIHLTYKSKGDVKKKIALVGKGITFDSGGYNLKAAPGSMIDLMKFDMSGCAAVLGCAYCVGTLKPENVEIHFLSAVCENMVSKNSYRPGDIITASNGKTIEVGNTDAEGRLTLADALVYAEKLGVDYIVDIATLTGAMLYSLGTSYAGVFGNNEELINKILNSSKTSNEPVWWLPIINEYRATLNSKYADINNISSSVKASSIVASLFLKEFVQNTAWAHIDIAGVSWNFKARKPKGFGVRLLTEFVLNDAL
Assay: P. falciparum M17LAP inhibitors, primary screen, biochemical, fluorogenic H-Leu-NHMec substrate, 1536-well (AID 1619);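 further: plate controls were full reaction with DMSO carrier for no effect and no enzyme background for full effect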
Settings: recombinant M17LAP, H-Leu-NHMec fluorogenic kinetic assay; at 30 µM; active compounds read high

inhibition, inactive:
Cc1ccccc1/C=N/NC(=O)Cn1nnc(N)n1 -9.27%
COc1ccc2sc(N(CCN(C)C)C(=O)/C=C/c3cccs3)nc2c1 1.07%
CC1=NN(C(=O)CSCc2ccccc2)C(O)(c2ccc(F)cc2)C1 (stereo not given) 6.76%
COC(=O)c1c(NC(=O)C2C3CCC(C3)C2C(=O)O)sc2c1CCCCC2 (stereo not given) 56.4%
COC(=O)c1c(NC(=O)C2CC2)sc2c1CCCC2 -6.73%
CCOC(=O)c1c(NC(=O)C2CCCCC2C(=O)O)sc2c1CCCCC2 (stereo not given) 33.7%
CCOC(=O)c1c(NC(=O)C2C3CCC(O3)C2C(=O)O)sc2c1CCCC2 (stereo not given) 14.3%
COc1ccc(NC(=S)N(CCN2CCOCC2)Cc2cc3cc4c(cc3[nH]c2=O)OCCO4)cc1 10.8%
Cc1nnc(SCC(=O)NC(=O)NCc2ccco2)s1 -1.14%
Cc1ccccc1Nc1nnc(SCC(=O)NCc2ccco2)s1 45.1%
CCOc1ccc(S(=O)(=O)c2c(C(=O)c3ccccc3)cnc3cc4c(cc23)OCCO4)cc1 1.82%
O=C(CCS(=O)(=O)Cc1ccccc1F)N1CCc2ccccc2C1 6.01%
COc1ccccc1N1CCN(c2ccc(N3C(=O)CCC3=O)cc2[N+](=O)[O-])CC1 -4.52%
COc1ccc(OCC#CCN2CC(C)OC(C)C2)cc1 (stereo not given) -3.27%
O=C(N/N=C/c1ccc(-c2ccc([N+](=O)[O-])cc2)o1)c1cccnc1 4.87%
CC(C)(C)c1ccc2c(c1)OC(C(=O)N/N=C\c1ccc(-c3cccc(C(=O)O)c3)o1)CO2 (stereo not given) 7.12%
Nc1nonc1C(=O)N/N=C/c1ccc(-c2cccc(C(=O)O)c2)o1 30.2%
O=C(N/N=C\c1ccc(-c2ccc([N+](=O)[O-])cc2)o1)C1COc2ccccc2O1 (stereo not given) 1.94%
CCOP(C)(=O)C1(C(=O)OCc2ccccc2)CC1 (stereo not given) -6.01%
COc1cccc(CNc2ccc([N+](=O)[O-])cc2C)c1 6.82%
CC(C)CN1C(=O)/C(=C/c2cccs2)NC1=S 35.9%
O=C1/C(=C/c2ccc(N3CCCC3)cc2)NC(=S)N1C1CC1 -10.7%
O=C(CC1C(=O)NCCN1C(=O)c1ccc(F)cc1)OCc1ccccc1 (stereo not given) -6.93%
Cc1ccc(CNC(=O)CN2CCCC(C)C2)cc1 (stereo not given) 8.72%
COc1ccc(-c2[nH]nc3c2C(c2ccoc2)C(C#N)=C(N)O3)cc1 (stereo not given) 27.9%
Cc1[nH]nc2c1C(c1ccoc1)C(C#N)=C(N)O2 (stereo not given) 21.9%
COc1cccc(-c2[nH]nc3c2C(c2ccsc2)C(C#N)=C(N)O3)c1 (stereo not given) 35.3%
COc1cc(-c2[nH]nc3c2C(c2ccoc2)C(C#N)=C(N)O3)cc(OC)c1OC (stereo not given) 24%
O=C(Nc1nnc(-c2ccccn2)o1)c1ccc(Br)cc1 8.43%
COCC(C)NC(=O)c1cc2cccc([N+](=O)[O-])c2[nH]1 (stereo not given) 11.6%
NC(=O)N[C@@H](Cc1c[nH]c2ccccc12)C(=O)OCC(=O)N1CCCCC1 -0.49%
O=C(O/N=C(\c1ccccc1)c1ccncc1)c1ccccc1Cl 3.91%
CC(C)Cn1c2ccccc2c2cc(C(=O)O)ccc21 1.66%
COc1ccc(-c2csc(N)n2)cc1 -1.01%
COc1ccc(-c2nc(N)n[nH]2)cc1 2.51%
Cc1ccc(S(=O)(=O)/N=C(\c2ccccc2)N(C)S(=O)(=O)c2ccc(C)cc2)cc1 -10.3%
Cc1cc(C)cc(NC(=O)C2CCCN(c3nc(C)cc(C)n3)C2)c1 (stereo not given) -13.6%
Cc1cccc(NC(=O)C2CCN(c3nc(C)cc(C)n3)CC2)c1 35.1%
Cc1cc(C(F)(F)F)nn1CC(=O)NNC(=S)Nc1cccc(Cl)c1 9.62%
CC1CCC/C(=N\NC(=S)NCc2ccccc2)C1 (stereo not given) 9.29%
CCCCOc1ncnc2c1[nH]c1ccc(OC)cc12 -0.91%
COCCOc1cc2ncnc(N3CCC(C(=O)O)CC3)c2cc1OCCOC 5.32%
Cc1cc(/C=C(/C#N)c2nc3ccccc3[nH]2)c(C)n1-c1cccc([N+](=O)[O-])c1 -7.34%
Cc1cc(/C=C(/C#N)c2nc3ccccc3[nH]2)c(C)n1-c1ccccc1C(=O)O 23%
COc1cccc(N2CCN(C(=S)NCCc3ccccc3)CC2)c1 -3.71%
CCOc1ccc(S(=O)(=O)NCCCN2CCOCC2)cc1 -8.49%
Cc1ccc2c(c1)N(C(C)C(=O)NCc1ccccn1)C(=O)CO2 (stereo not given) -7.53%
COC(=O)CSc1ncnc2scc(-c3ccccc3)c12 -1.19%
O=C(CSc1ncnc2scc(-c3ccccc3)c12)Nc1ccc(C(=O)O)cc1 5.99%
CCc1cc2c(C)ccc(C)c2nc1SCC(=O)Nc1c[nH]c(=O)[nH]c1=O 14.5%
COc1ccccc1NC(=O)CSc1nc2ccccc2cc1Cc1ccccc1 3.65%
CCc1cc2ccccc2nc1SCC(=O)Nc1cc(C)on1 4.25%
COc1cc(NC(=O)CSc2ccccc2)c(C(=O)O)cc1OC 39.3%
COc1cc(NC(=O)CSc2cc(C)c3cc(C)cc(C)c3n2)c(C(=O)O)cc1OC 15.4%
COc1cc(NC(=O)CSc2nccc(C)n2)c(C(=O)O)cc1OC 43.1%
CCn1c(COc2ccc3c(c2)CCCC3)nnc1SCC(=O)Nc1ccc(C(=O)OC)cc1 5.55%
Cc1ccc(CNC(=O)C2CC(=O)OC23CCCC3)c(C)c1 (stereo not given) 6.63%
CN(C)CCNc1c2c(nc3nnnn13)CCCC2 5.48%
O=C(NN=C1CCCC1)C1COc2ccccc2O1 (stereo not given) 0.87%
O=C(O)C1CC(=O)N(Cc2ccc3c(c2)OCO3)C1 (stereo not given) -0.32%
COC(=O)[C@@]1(Cc2ccc(F)cc2)[C@H]2c3cc(C(=O)N(C)C)n(Cc4c(CO)[nH]cc(C)c4=O)c3C[C@H]2CN1C(=O)c1ccccc1 6.87%
O=c1cc(NCC2CCCO2)[nH]c(=O)n1-c1ccc(Cl)cc1 (stereo not given) 3.43%
C=CCNS(=O)(=O)c1nc(C)c(Cl)c(C)c1C#N 9.01%
CC(Sc1ncc(C#N)c(N)n1)C(=O)Nc1ccccc1 (stereo not given) 9.93%
CCc1nnc(NS(=O)(=O)c2ccc(NC(=O)c3cccc4ccccc34)cc2)s1 15%
CCc1nnc(NS(=O)(=O)c2ccc(NC(=O)/C=C/c3ccccc3Cl)cc2)s1 1.04%
CCc1nnc(NS(=O)(=O)c2ccc(NC(=O)OC)cc2)s1 6.85%
CCc1nnc(NS(=O)(=O)c2ccc(N/C=C\C(=O)c3ccc4ccccc4c3)cc2)s1 12.1%
CCc1nnc(NS(=O)(=O)c2ccc(NC(=S)NC(=O)/C=C/c3ccc(F)cc3)cc2)s1 53%
CCc1nnc(NS(=O)(=O)c2ccc(NC(=S)NC(=O)/C=C/c3ccccc3)cc2)s1 23.5%
CCc1nnc(NS(=O)(=O)c2ccc(NC(=S)NC(=O)/C=C/c3ccc(OC)cc3)cc2)s1 40.7%
CCc1nnc(NS(=O)(=O)c2ccc(NC(=O)COc3ccc(Cl)c(C)c3)cc2)s1 52.7%
Cc1ccc(Nc2nnc(SCC(=O)NCCN3C(=O)CSC3=O)s2)cc1C 54.4%
O=C(NCCc1c[nH]c2ccccc12)c1c(Cl)nc2sccn12 -3.3%
O=C(NCc1ccncc1)c1cn(-c2ccccc2)nc1-c1cccnc1 9.29%
CCOC(=O)Cc1nnc(Nc2ccc(C)cc2C)c2ccccc12 -12.3%
CC(C)CCNC(=O)C1CCC(=O)N1C(C)C (stereo not given) -2.71%
N#CCCN(CC(=O)O)S(=O)(=O)c1ccccc1 -11.6%
CCc1ccc(C(=O)Nc2nnn(CC)n2)cc1 10.2%
C1CCCCCC2(CCCCC1)OCC(CN1CCOCC1)O2 (stereo not given) 1.36%
Cc1c(C(=O)c2ccccc2)c2ccccn2c1CCc1ccccn1 5.7%
N#Cc1cccc(NC(=O)COC(=O)c2cccc(N3C(=O)c4ccccc4C3=O)c2)c1 8.44%
CC1(c2ccccc2)NC(=O)N(CC(=O)Nc2cccc(C#N)c2)C1=O (stereo not given) -4.04%
O=C(CN1NS(=O)(=O)c2ccccc2C1=O)Nc1ccccc1OC(F)F 43.5%
CCCCc1ccc(NC(=O)CN2NS(=O)(=O)c3ccccc3C2=O)cc1 52.6%
O=C1CSC(c2cccnc2)N1c1ccc(F)cc1 (stereo not given) 9.53%
CC(=O)Nc1ccc(CN2CCCC(CO)(Cc3ccccc3C)C2)cc1 (stereo not given) -0.77%
Nc1nc2n(n1)C(c1ccco1)CC(c1ccc(Cl)cc1)N2 (stereo not given) -19.4%
Cc1cccc(OC(=O)C2C(c3ccccc3)C(C(=O)O)C2c2ccccc2)c1 (stereo not given) 33.4%
COc1ccc(/C=C2/SC(=O)NC2=O)cc1 25.1%
Nc1c(-c2cccc(Cl)c2)cnn1-c1cccc(C(F)(F)F)c1 5.43%
COc1ccc(OC)c(NC(=O)C2CCCC2)c1 -9.43%
C=C1C(C(=O)Nc2ccc(OCC)cc2)C1C(=O)Nc1ccc(OCC)cc1 (stereo not given) -7.51%
COc1ccc(OC)c(NC(=O)C2CCCCC2)c1 5.19%
CCOc1ccc(NC(=O)C2C3CCC4C(CCC32)C4(Cl)Cl)cc1 (stereo not given) 9.32%
